# Source: PubChem BioAssay (NCI)
# The panel holds about 83,000 compounds, 20% with a hit somewhere; the sample as a whole holds those more often.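 Plates (96-well) were seeded with cells, treated with compound at one concentration, and incubated for 48 hours before percent growth was determined.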 Values without a mark were called inactive. Active and inactive are the calls of the source. The calls were made as follows: active = growth percent below 10; inactive = the rest.
# Key:
# Assay in all cases: NCI-60 one-dose screen, 48 h (100 = growth as untreated, 0 = no growth, -100 = all killed)
# [1] = tested on: RPMI-8226 leukemia; settings: 10 µM unless noted
# [2] = tested on: OVCAR-8 ovarian; settings: 10 µM unless noted
# [3] = tested on: OVCAR-5 ovarian; settings: 10 µM unless noted
# [4] = tested on: OVCAR-4 ovarian; settings: 10 µM unless noted
# [5] = tested on: IGROV1 ovarian; settings: 10 µM unless noted
# [6] = tested on: OVCAR-3 ovarian; settings: 10 µM unless noted
# [7] = tested on: HS 578T breast; settings: 10 µM unless noted
# [8] = tested on: NCI/ADR-RES ovarian; settings: 10 µM unless noted
# [9] = tested on: T-47D breast; settings: 10 µM unless noted
# [10] = tested on: BT-549 breast; settings: 10 µM unless noted
# [11] = tested on: MDA-MB-435 melanoma; settings: 10 µM unless noted
# [12] = tested on: SW-620 colon; settings: 10 µM unless noted
# [13] = tested on: MCF7 breast; settings: 10 µM
# [14] = tested on: HCT-116 colon; settings: 10 µM unless noted
# [15] = tested on: KM12 colon; settings: 10 µM unless noted
# [16] = tested on: HCC-2998 colon; settings: 10 µM unless noted
SMILES,growth [1],growth [2],growth [3],growth [4],growth [5],growth [6],growth [7],growth [8],growth [9],growth [10],growth [11],growth [12],growth [13],growth [14],growth [15],growth [16]
CCCCCCCCCCCCCCn1cc(C2=C(c3coc4ccc(OC)cc34)C(=O)NC2=O)c2ccccc21,122%,91.8%,93.8%,102%,81.6%,102%,98.5%,98.9%,96.2%,91.1%,97.6%,89.2%,88.5%,78%,98%,
Cn1c(/C=C(\C#N)c2ccccc2)nc2c(N3CCOCC3)nc(Cl)nc21,-24.3% (active),8.78% (active),-50.1% (active),-58.4% (active),-61.7% (active),-91.8% (active),-20% (active),3.17% (active),-37.8% (active),-77.2% (active),-84.7% (active),-74.2% (active),-57.7% (active),-78.1% (active),-53% (active),-17.2% (active)
COc1ccc2oc(=O)cc(Cn3cc(Cn4cnc5c4c(=O)n(C)c(=O)n5C)nn3)c2c1,103%,106%,94%,103%,104%,110%,97.8%,105%,94.1%,,108%,105%,92.1%,102%,105%,95.9%
COc1cc(/C=C/C(=O)c2ccc(Cl)cc2)cc(CN2CCCCC2)c1O,50.9%,89.3%,99.7%,76.7%,90.5%,93.8%,85.4%,88.5%,79.3%,91.2%,74%,88.6%,48.1%,82.1%,72.6%,
COc1cc(/C=C2\CCC/C(=C\c3cc(CN4CCCCC4)c(O)c(OC)c3)C2=O)cc(CN2CCCCC2)c1O,55.5%,80.6%,114%,60.9%,88.2%,65.2%,81.4%,87.2%,104%,103%,76.8%,71.4%,52.5%,60.1%,73.7%,103%
O=C1/C(=C\c2ccc[nH]2)c2ccccc2N1c1ccccc1,94.4%,102%,87.9%,67.7%,84.5%,112%,92.3%,90.2%,64.9%,,108%,97%,19.5%,95.1%,95.7%,93.6%
Cc1cc2c(c(C)c1Cl)C(=O)/C(=C/c1cccc([N+](=O)[O-])c1)O2,108%,94.4%,100%,86.5%,96.6%,107%,95.8%,101%,98.4%,106%,99.5%,104%,66%,103%,103%,102%
Cc1ccc2cccc(Oc3ccc(Nc4ncnc5onc(-c6ccccc6)c45)cc3)c2n1,111%,91%,94.6%,71.9%,77.2%,93.8%,89.4%,87.3%,65.2%,93.3%,79.9%,87%,79.5%,58.5%,63.8%,
Nc1nc(-c2ccccc2Br)nn1-c1nc2ccccc2s1,102%,97.6%,98%,101%,101%,108%,104%,105%,105%,100%,95%,104%,78.4%,103%,101%,110%
